Screening results: PubChem, National Center for Advancing Translational Sciences (NCATS)
This is a sample that favours compounds with a hit; in the whole collection about 0.59% have one here.
IDH1 R132H inh: inhibitors of human mutant IDH1 R132H. O75874. IDH1-R132H enzyme, NADPH consumption, diaphorase/resazurin fluorescence. Potency, µM (titrated, usually from 76.6 µM), inactives show top-dose activity change, negative = inhibition, usual class: inhibitors. actives 0.093% (n = 390,000); further: potency means the concentration at half of the fitted maximal effect; on the % scale 0 is the no-effect control and ±100 the full control effect; nearly all actives have a fitted effect of over 65% in size
Target sequence (O75874 whole entry R132H, stated change not applied): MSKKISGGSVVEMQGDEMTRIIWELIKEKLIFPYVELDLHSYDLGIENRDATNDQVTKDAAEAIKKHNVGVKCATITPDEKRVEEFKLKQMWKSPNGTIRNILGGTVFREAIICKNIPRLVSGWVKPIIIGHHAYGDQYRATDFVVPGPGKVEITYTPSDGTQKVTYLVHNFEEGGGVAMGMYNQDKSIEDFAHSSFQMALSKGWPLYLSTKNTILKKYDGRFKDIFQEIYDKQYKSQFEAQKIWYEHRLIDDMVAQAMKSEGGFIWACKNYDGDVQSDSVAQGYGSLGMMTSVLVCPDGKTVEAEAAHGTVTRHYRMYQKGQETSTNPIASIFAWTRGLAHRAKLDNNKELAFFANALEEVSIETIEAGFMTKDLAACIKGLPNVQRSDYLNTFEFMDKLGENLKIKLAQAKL
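IDH1-R132H (0.5 ug/mL dispensed) in pH 7.5 Tris buffer was preincubated 30 min with compound, then given a substrate mix of 0.016 mM NADPH and 2 mM alpha-KG for 80 min at room temperature; remaining NADPH was read by diaphorase/resazurin fluorescence.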
LDHA inh: LDHA (human) enzyme inhibition. purified LDHA, NADH/diaphorase-resazurin fluorescence; hits give low values. activity change, % (values are at about 110 or 230 µM). actives 0.15% (n = 480,000). AID 1347041; in the data active means activity change below about -30%; inconclusive means mostly about -25% to -30%;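 further: plate controls were DMSO wells for no effect and wells without enzyme for full effect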
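Resorufin fluorescence (ex540/em590), read at 0 and 20 min after diaphorase/resazurin addition, reports the NADH left after a 5 min room-temperature reaction of 2 nM human LDH5 with 0.06 mM NADH and 0.2 mM pyruvate.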
Vif-A3G inh: Vif-A3G binding inhibition. Potency, µM (highest dose often 46.1 µM), for inactives: at the top dose activity, negative = active, actives largely listed as inhibitors. AID 602310. HeLa A3G-eYFP + Vif (tagged APOBEC3G with the HIV-1 protein that degrades it), YFP fluorescence, overnight. actives 0.076% (n = 410,000). Q9HC16; further: potency means the concentration at half of the fitted maximal effect; on the % scale 0 is the no-effect control and ±100 the full control effect; nearly all actives have a fitted effect of over 60% in size
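HeLa cells stably expressing Vif and C-terminally eYFP-tagged A3G, seeded overnight at 37 deg C, then exposed to compound by pintool overnight at 37 deg C. Rise in yellow fluorescence (Ex 488/Em 500-530, Acumen) marks blocked Vif-driven A3G degradation.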
Vif-A3F inh: inhibitors of Vif-A3F interaction; HeLa A3F-eYFP + Vif (tagged APOBEC3F with the HIV-1 protein that degrades it), YFP fluorescence increase; Potency, µM (highest dose often 46.1 µM), inactives show at the highest dose activity, negative = active; actives 0.2% (n = 390,000); AID 602313; further: potency means the concentration at half of the fitted maximal effect; % of control where 0% means no effect; nearly all actives have a fitted effect of over 65% in size
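HeLa cells stably expressing A3F-eYFP plus Vif, plated and incubated overnight at 37 deg C, then exposed to compounds overnight at 37 deg C. Blocked degradation read as raised yellow fluorescence (Ex 488/Em 500-530).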
PINK1 modulator: PINK1 expression modulation; PINK1 immunofluorescence, high-content cytometry, 24 h; actives 0.2% (n = 410,000); Potency, µM (titrated, usually from 76.6 µM), for inactives: top-dose activation (PINK1 increase), actives largely listed as activators; AID 624263; active means well fitted activation curve with a large enough effect; inconclusive means small, poorly fitted or top-dose-only effect; cell line not stated here; further: potency means the concentration at half of the fitted maximal effect; % of control where 0% means no effect; nearly all actives have a fitted effect of over 65% in size
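Cells are seeded, rested 12 hours, then given compound at five concentrations or DMSO for 24 hours. After fixation, blocking and antibody staining, PINK1 amount and mitochondrial localization are scored; CCCP serves as control.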
PTHR1 ag: PTHR1 (human) receptor agonism | Q03431 | HEK293 GP2 PTHR1 cells, GloSensor cAMP luminescence, 1 h | Potency, µM (series often up to 115 µM), for inactives: top-dose activation, usual class: activators | actives 0.075% (n = 410,000); further: potency means the concentration at half of the fitted maximal effect; nearly all actives have a fitted effect of over 55% in size
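HEK-293-derived GP2 cells expressing PTHR1 and a GloSensor cAMP reporter, 3,000/well, plated overnight, given luciferin plus IBMX (each 0.5 mM as added) for 1 h at 37 °C, then compound for 1 h at 37 °C. Luminescence was read after 15 min at room temperature.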
Numbers without * were called inactive; i = inactive; ? = inconclusive; nt = no result shown; ! = a repeat was not active; [ ] = remark or other dose. Unless noted, the call rests on the fitted dose curve; in most records, active means well fitted curve in the direction sought with a large enough effect; inconclusive means small, poorly fitted or top-dose-only effect, or another doubt; inactive means no such curve, though single readings can be large; an effect the other way counts as inactive or inconclusive.

SMILES	IDH1 R132H inh	LDHA inh	Vif-A3G inh	Vif-A3F inh	PINK1 modulator	PTHR1 ag
CCOC(=O)/C=C(\C)Sc1cc(=O)oc2ccccc12	-1%	-5	-17%	-4%	1%	-9%[57.5 µM]
Nc1c(C(=O)N/N=C/c2ccccc2Cl)oc2nc(-c3ccccc3)cc(-c3ccco3)c12	10%	5	?	7.1µM*	9%	-3%
N#C/C(=C/c1ccccc1)C(=O)NCc1ccccc1	9%	-6	-16%	-37%	6%	i
Cc1cc(C)n(-c2nc(Nc3ccccc3)nc(-n3nc(C)cc3C)n2)n1	0%	-9	-1%	-2%	-4%[38.3 µM]	-28%[57.5 µM]
Cn1nc(C(=O)N2CCCCC2c2nc3ccccc3s2)c2ccccc2c1=O (stereo not drawn)	nt	1	nt	nt	nt	nt
CCCn1c2c(c(=N)c3c1CCC3)CCCC2	-8%	-36*	-1%	-1%	-2%	-48%
Cc1cccc(NC(=O)c2ccc(NCCc3ccccc3)c([N+](=O)[O-])c2)c1	4%	-3	-17%	?	14µM*	i
CC1CCN(S(=O)(=O)c2ccc(NC(=O)CN3CCN(C)CC3)cc2)CC1	-3%	-41*	-6%	0%	11%[38.3 µM]	i
Nc1ccccc1Sc1ccccc1[N+](=O)[O-]	-1%	1	-9%	-9%	4%	-33%
Cc1cccc2c1NC1(CCCC1)CC2C (stereo not drawn)	3%	-2	1%	-5%	45µM*	-10%
CCOc1ccc2oc(=O)c(-c3ccc(OC)cc3)c(C)c2c1	nt	3	nt	nt	nt	nt
COC(=O)C1=C(N)Oc2n[nH]c(-c3ccccc3)c2C12C(=O)N(Cc1ccc(F)cc1)c1ccccc12 (stereo not drawn)	nt	0	nt	nt	nt	nt
ClCC(Cl)C[n+]1cccc2ccccc21 (stereo not drawn)	nt	-47*	nt	nt	nt	nt
COc1ccc(NC(=O)/C=C/c2ccccc2)c([N+](=O)[O-])c1	4%	-11	-17%	-10%	11%	-9%
CCN(CC)S(=O)(=O)c1ccc(C)c(NC(=S)Nc2cccc(S(=O)(=O)N3CCCCCC3)c2)c1	1%	-1	2%	-7%	25µM*	-28%
CCCCN1C(=O)C2Cc3c([nH]c4ccccc34)CN2C1=S (stereo not drawn)	-12%	1	8.9µM*	-528%	5%	-13%
Cc1ccc(O)c(C(=O)OCC(=O)Nc2cccc(N3CCCC3=O)c2)c1	nt	-18	nt	nt	nt	nt
CNc1nc(Nc2ccc(C)c(Cl)c2)c2cnn(C)c2n1	29µM*	-6	-8%	-7%	-1%	?
COc1cc(C2=NOC(C(=O)NCc3ccco3)C2)cc(OC)c1OC (stereo not drawn)	11%	-1	?	-9%	11µM*	i
C#CCOc1ccccc1CNC1CCN(Cc2ccccc2)CC1	-6%	-31*	3%	-1%	-1%	-16%
CCc1ccc(NC(=O)c2sc3nc(C)c(C(=O)Nc4ccc(C)cc4C)c(-c4ccco4)c3c2N)cc1	0%	-2	-30%	13µM*	14%	i
COc1ccccc1NCC(=O)c1ccc(Cl)cc1	46µM*	2	-7%	7%	1%	-3%
CCc1cccc(C)c1NC(=O)CN(C)Cc1ccc(C(F)(F)F)cc1	nt	4	nt	nt	nt	nt
CN(C)Cc1ccc(CNC(=O)/C=C/c2ccsc2)cc1	nt	-1	nt	nt	nt	nt
CSc1ccc(NC(=O)C(C)N2CCN(C)CC2)cc1 (stereo not drawn)	12%	-35*	3%	-4%	-2%	i
SMILES	IDH1 R132H inh	LDHA inh	Vif-A3G inh	Vif-A3F inh	PINK1 modulator	PTHR1 ag
Cc1cc(=O)oc2c1ccc1oc(/C(=N/O)c3ccccc3)c(-c3ccccc3)c12	nt	13	nt	nt	nt	nt
CCCCCCCCOc1ccc(C(CC(=O)c2ccccc2)CC(=O)c2ccccc2)cc1	nt	-14	nt	nt	nt	nt
C/C(=N\Nc1c(Cl)cc(Cl)cc1Cl)c1ccc(Cl)cc1Cl	nt	2	nt	nt	nt	nt
O=C(Nc1cccc(Br)c1)C1CCCCC1	nt	0	nt	nt	nt	nt
O=C(O)CN1C(=O)/C(=C\c2cc(Br)ccc2OCc2ccc(F)cc2)SC1=S	3%	-34*	0%	1%	-1%	-47%
Cc1nc2ccc([N+](=O)[O-])cc2nc1C	1%	-1	1%	-13%	0%	i
Cc1ccc(NC(=O)c2ccc(NCc3ccco3)c([N+](=O)[O-])c2)cc1Cl	0%	-2	?	8.9µM*	?	0%
Cc1ccc(-c2cc(=O)c3cc(Br)ccc3o2)cc1	nt	9	nt	nt	nt	nt
O=C(NC1CCCCC1)C(c1ccccc1)N(Cc1ccco1)C(=O)c1csnn1 (stereo not drawn)	-4%	-3	2%	-10%	-2%	-10%
COC(=O)CCSc1nc(N2CCOCC2)c2c(c1C#N)CC(C)(C)OC2	7%	-2	2%	3%	7%	-17%
CC1CC(C)(C)N(C(=O)CN2CCN(C)CC2)c2ccccc21 (stereo not drawn)	4%	-35*	6%	-4%	6%	i
COc1ccc(-n2nc3c(N4CCCC(C(=O)NCc5ccccc5C)C4)nnc(C)c3c2C)cc1 (stereo not drawn)	4%	-7	?	-5%	-1%	i
O=C(CSc1nnc(Cc2cccs2)n1C1CC1)N1CCN(c2ccccc2)CC1	nt	2	nt	nt	nt	nt
CCOc1ccc(NC(=O)Cn2c(=O)n(Cc3ccc(C(=O)NCc4ccc(C)cc4)cc3)c(=O)c3ccccc32)cc1	-2%	-3	-1%	10µM*	2%	i
COc1ccc(-n2nc3c(N4CCCC(C(=O)NCCc5ccccc5C)C4)nnc(C)c3c2C)cc1 (stereo not drawn)	15%	4	?	22µM*	-1%	1%
CC(CCc1ccccc1)N1CCN(Cc2ccccc2)CC1 (stereo not drawn)	3%	-31*	0%	1%	3%	i
CCCCN(C(=O)c1ccc([N+](=O)[O-])s1)c1c(N)n(CCCC)c(=O)[nH]c1=O	1%	7	-17%	13µM*	0%	-10%
CC1=Nc2ccccc2/C1=C/c1sc(=N)n(-c2nccs2)c1O	-5%	-8	13µM*	?	?	i
CCOC(=O)c1c(-c2ccccc2)csc1NC(=O)C(C)NCCCN1CCOCC1 (stereo not drawn)	-5%	-34*	-1%	-2%	0%	-36%
Cc1c(C#N)c(N)nc2c3c(sc12)NC(=O)CC3c1ccccc1 (stereo not drawn)	8%	-31*!	1%	8%	?	i
CCCC(C)NC(=O)COC(=O)CCS(=O)(=O)c1ccc(C)cc1 (stereo not drawn)	nt	-31*	nt	nt	nt	nt
